According to the supplement of paper PMC6992640:
± gives the standard deviation of the averaged measurements.

What follows are compounds tested on WHIM30 (cells of a triple-negative basal-like breast cancer xenograft) (assay: cell viability (% of vehicle); higher = less cytotoxic). Conditions: 10 µM; 72 h.
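Further: PDX cells carrying CMV promoter-driven luciferase, viability read as total photon flux per second by IVIS imaging following D-luciferin, vehicle control 0.1% DMSO.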

In order of falling cell viability:
1. Nc1ncn(C2OC(CO)C(O)C2O)c(=O)n1 (stereo not drawn) [5-Azacytidine]  198 ± 19
2. CC(Oc1cc(-c2cnn(C3CCNCC3)c2)cnc1N)c1c(Cl)ccc(F)c1Cl [(R)-Crizotinib]  125 ± 27
3. COc1cc(C(=O)NS(=O)(=O)c2ccccc2C)ccc1Cc1cn(C)c2ccc(NC(=O)OC3CCCC3)cc12 [Zafirlukast]  116 ± 8.7
4. O=C(NC1CCN(CCCCC2(C(=O)NCC(F)(F)F)c3ccccc3-c3ccccc32)CC1)c1ccccc1-c1ccc(C(F)(F)F)cc1 [Lomitapide]  109 ± 5.5
5. CCC(=C(c1ccccc1)c1ccc(OCCN(C)C)cc1)c1ccccc1.O=C(O)CC(O)(CC(=O)O)C(=O)O [Tamoxifen Citrate]  104 ± 7.1
6. CC(C)Nc1cc(-c2c[nH]c(C(=O)NC(CO)c3cccc(Cl)c3)c2)c(Cl)cn1 (stereo not drawn)  104 ± 10
7. CC(C)(C)NC(=O)C1CC2CCCCC2CN1CC(O)C(Cc1ccccc1)NC(=O)C(CC(N)=O)NC(=O)c1ccc2ccccc2n1.CS(=O)(=O)O (stereo not drawn) [Saquinavir mesylate]  103 ± 3.5
8. COc1cc(C(=O)O)ccc1NC(=O)C1NC(CC(C)(C)C)C(C#N)(c2ccc(Cl)cc2F)C1c1cccc(Cl)c1F (stereo not drawn)  102 ± 14
9. CCCCCCCCOc1ccccc1C(=O)Nc1ccc(C(=O)OCC[N+](C)(CC)CC)cc1.[Br-] [Otilonium Bromide]  98.3 ± 10
10. Cl.Clc1ccccc1CN1CCc2sccc2C1 [Ticlopidine HCl]  89.7 ± 5.6
11. N.N.O=C([O-])C1(C(=O)[O-])CCC1.[Pt+2] [Carboplatin]  89 ± 5.5
12. COc1cc(Nc2ncc(F)c(Nc3ccc4c(n3)N(COP(=O)(O)O)C(=O)C(C)(C)O4)n2)cc(OC)c1OC [Fostamatinib (R788)]  86.6 ± 6.6
13. CCOC(=O)c1c(CSc2ccccc2)n(C)c2cc(Br)c(O)c(CN(C)C)c12.Cl [Arbidol HCl]  85.2 ± 6.7
14. CN(C)c1ccc(O)c2c1CC1CC3C(N(C)C)C(=O)C(C(N)=O)=C(O)C3(O)C(=O)C1=C2O.Cl (stereo not drawn) [Minocycline HCl]  81.8 ± 11
15. CC(C)CC(NC(=O)CNC(=O)c1cc(Cl)ccc1Cl)B(O)O (stereo not drawn)  80.3 ± 24
16. COC(=O)C1=C(C)NC(C)=C(C(=O)OCCN(C)Cc2ccccc2)C1c1cccc([N+](=O)[O-])c1.Cl (stereo not drawn) [Nicardipine HCl]  80 ± 5.5
17. O=C1C=CC=CC1=C1NC(=C2C=CC=CC2=O)N(c2ccc(C(=O)O)cc2)N1 [Deferasirox]  70.1 ± 1.5
18. CCOc1cc2ncc(C#N)c(Nc3ccc(F)c(Cl)c3)c2cc1NC(=O)C=CCN(C)C [Pelitinib (EKB-569)]  57.6 ± 12
19. CN(C)CCOc1ccc(C(=C(CCCl)c2ccccc2)c2ccccc2)cc1.O=C(O)CC(O)(CC(=O)O)C(=O)O [Toremifene Citrate]  54.4 ± 4.8
20. COc1cc(Nc2c(C#N)cnc3cc(OCCCN4CCN(C)CC4)c(OC)cc23)c(Cl)cc1Cl [Bosutinib (SKI-606)]  52.1 ± 9.3
21. COC1=C(OC)C(=O)C(CCCCCCCCCCO)=C(C)C1=O [Idebenone]  51.9 ± 20
22. Cl.OC(c1cc(C(F)(F)F)nc2c(C(F)(F)F)cccc12)C1CCCCN1 (stereo not drawn) [Mefloquine hydrochloride]  49 ± 2.9
23. COC(=O)c1ccc2c(c1)NC(=O)C2=C(Nc1ccc(N(C)C(=O)CN2CCN(C)CC2)cc1)c1ccccc1 [Nintedanib (BIBF 1120)]  47 ± 11
24. CNC(=O)c1cc(Oc2ccc(NC(=O)Nc3ccc(Cl)c(C(F)(F)F)c3)c(F)c2)ccn1 [Regorafenib]  44.9 ± 1.4
25. CNCCCC12CCC(c3ccccc31)c1ccccc12.Cl [Maprotiline HCl]  44.8 ± 30
26. CC(NCCCc1cccc(C(F)(F)F)c1)c1cccc2ccccc12 (stereo not drawn) [Cinacalcet]  35.8 ± 1.6
27. CCCCc1oc2ccc(NS(C)(=O)=O)cc2c1C(=O)c1ccc(OCCCN(CCCC)CCCC)cc1.Cl [Dronedarone HCl]  33.3 ± 5.1
28. CC(NCCCc1cccc(C(F)(F)F)c1)c1cccc2ccccc12.Cl (stereo not drawn) [Cinacalcet HCl]  27.6 ± 1.3
